Among the data in ChEMBL document CHEMBL1157539, “Thousands of chemical starting points for antimalarial lead identification” (Nature, 2010) are Inhibition values, retold here.

Holding throughout (type): functional
Assay [1] relates to Plasmodium falciparum. In words: GSK_TCMDC: Inhibition of Plasmodium falciparum 3D7 in whole red blood cells, using parasite LDH activity as an index of growth. Test compounds present at 2uM.
The test system of assay [2] is Plasmodium falciparum. In words: GSK_TCMDC: Inhibition of Plasmodium falciparum Dd2 in whole red blood cells, using parasite LDH activity as an index of growth. Test compounds present at 2uM.
The test system of another assay is HepG2. The assay can be described thus: GSK_TCMDC: Percent inhibition of human HepG2 cell line. Test compounds present at 10uM.

The Inhibition is the relative decrease from the control value, in per cent.

For `CCN1CCN(c2cc(C)c3cc(NC(=O)C=Cc4cccc(OC)c4OC)ccc3n2)CC1`, the Inhibition worked out at 99% in the assay on Plasmodium falciparum [1], 38% in the assay on Plasmodium falciparum [2] and 18% in the assay with HepG2.
Turning to `Cc1cccc(CNc2nc(C)cc(N[C@@H](CC(C)C)C(=O)NCCOc3ccccc3)n2)c1.O=C(O)C(F)(F)F`, the results for the Inhibition with Plasmodium falciparum [1], with Plasmodium falciparum [2] and in the assay on HepG2 were 93%, 35% and 15%, respectively.
The corresponding values for `CCCC1N=C(N)N=C(N)N1c1ccc(Cl)cc1.Cl` (stereo unspecified) are 96%, 0% and 14%.
As to `O=C(/C=C/c1ccc(-c2nc3ccc(Cl)cc3[nH]2)cc1)NC1CCN(Cc2ccccc2)CC1`, the Inhibition with Plasmodium falciparum [1] is reported as 100%; in the assay on Plasmodium falciparum [2], 92%; in the assay on HepG2 it was 3%.
As for `Cl.N=c1n(Cc2ccc(Cl)cc2)c2ccccc2n1CC(O)c1ccc(Cl)c(Cl)c1` (stereo unspecified), the results for the Inhibition in the assay on Plasmodium falciparum [1], in the assay on Plasmodium falciparum [2] and in the assay on HepG2 were 98%, 99% and 58%, respectively.
For the compound `CN1CCCC(CN2CCN(Cc3cccc(-c4ccc(-c5nc6ccccc6[nH]5)s4)c3)CC2)C1.O=C(O)C(F)(F)F` (stereo unspecified), the Inhibition is given as 99% in the assay with Plasmodium falciparum [1], 99% in the assay with Plasmodium falciparum [2] and 52% in the assay with HepG2.
Regarding `COc1ccc(C=Cc2cc(=N)c3ccccc3[nH]2)cc1.I`, the Inhibition in the assay on Plasmodium falciparum [1] came to 93%; in the assay with Plasmodium falciparum [2], 16%; with HepG2, 38%.
Turning to `CCOc1ccc(/C=C/C(=O)Nc2cccc3c2CCN(C)C3)cc1.Cl`, the values for the Inhibition with Plasmodium falciparum [1], with Plasmodium falciparum [2] and in the assay on HepG2 were 92%, 3% and 0%, respectively.
For `COc1ccc2nccc([C@@H](O)CN3CCC(NCc4cc5ccccc5nc4O)CC3)c2c1.Cl`, the Inhibition with Plasmodium falciparum [1] is 97%; with Plasmodium falciparum [2], 0%; with HepG2 it was 0%.
With `Cc1cccc2nc(-c3ccc(-c4cccc(CNCCN5CCNCC5)c4)cc3)[nH]c12.O=C(O)C(F)(F)F`, the values for the Inhibition in the assay on Plasmodium falciparum [1], in the assay on Plasmodium falciparum [2] and in the assay with HepG2 were 85%, 2% and 9%, respectively.
Take `CC(C)c1ncc(-c2ccncc2)c(C2CCC(CNC(=O)c3cccnc3)CC2)n1` (stereo unspecified): the Inhibition turned out to be 89% in the assay on Plasmodium falciparum [1], 88% with Plasmodium falciparum [2] and 0% in the assay with HepG2.
The corresponding values for `Cc1ccc(Cn2ncc(N3CCNCC3)c(Cl)c2=O)cc1NC(=O)Nc1ccc(-c2ccccc2)cc1.O=C(O)C(F)(F)F` are 90%, 30% and 56%.
On to `COc1cccc(C=CC(=O)N(CCN)Cc2ccccc2)c1.O=C(O)C(=O)O`, for which the Inhibition in the assay on Plasmodium falciparum [1] came out at 99%; with Plasmodium falciparum [2], 0%; in the assay with HepG2, 0%.
On to `Cc1ccc(CN2CCN(c3cc4c(cc3Cl)CCN4C(=O)Cc3ccc(NC(=O)c4ccc(C(F)(F)F)cc4)cc3)CC2)cc1`, for which the Inhibition was 88% in the assay on Plasmodium falciparum [1], 0% in the assay on Plasmodium falciparum [2] and 15% in the assay on HepG2.
`CCCNC(=O)c1ccc(N2CCC(c3ccccc3C)CC2)nc1.O=C(O)C(F)(F)F`: the Inhibition with Plasmodium falciparum [1] is given as 86%; in the assay on Plasmodium falciparum [2], 80%; with HepG2 it was 6%.
Regarding `CCOc1cc(C(=O)NCc2ccc(Cl)c(Cl)c2)ccc1-c1nc2cc(Cl)ccc2[nH]1`, the Inhibition with Plasmodium falciparum [1] was 97%; in the assay with Plasmodium falciparum [2] it was 4%; with HepG2 it was 10%.
With `N#Cc1cccc(C(=O)Nc2cccc(-c3cccc(CN4CCNCC4)c3)c2)c1.O=C(O)C(F)(F)F`, the Inhibition was determined as 89% with Plasmodium falciparum [1], 10% in the assay with Plasmodium falciparum [2] and 37% in the assay on HepG2.
Regarding `COc1ccccc1C1CC(c2ccc(Br)cc2)=NN1C(=O)c1ccccc1` (stereo unspecified), the Inhibition with Plasmodium falciparum [1] came to 85%; in the assay on Plasmodium falciparum [2] it was 59%; in the assay with HepG2 it was 12%.
As to `CN(C)c1ccc(-c2nc3cc(N)ccc3[nH]2)cc1`, the Inhibition in the assay with Plasmodium falciparum [1] worked out at 100%; in the assay on Plasmodium falciparum [2], 97%; with HepG2, 1%.
For `Cc1cc(N2CCCC2)nc(Nc2ccc(NC(=O)Cc3ccccc3)cc2)n1`, the Inhibition with Plasmodium falciparum [1] came out at 100%; in the assay with Plasmodium falciparum [2] it was 72%; in the assay with HepG2, 71%.
Take `COc1nc(Nc2cccc(C)c2)nc(OC)n1`: the Inhibition was determined as 94% in the assay with Plasmodium falciparum [1], 0% in the assay with Plasmodium falciparum [2] and 46% with HepG2.
For the compound `CC(C)(CNCc1ccc(OC(F)(F)F)cc1)c1nc(-c2ccc(Cl)c(O)c2)c(-c2ccncc2)[nH]1.Cl`, the Inhibition in the assay with Plasmodium falciparum [1] amounted to 100%; with Plasmodium falciparum [2], 99%; in the assay on HepG2, 38%.
The corresponding values for `Cl.N#Cc1cccc(NC(=O)Nc2ccc3c(c2)CCN(C2CCC2)CC3)c1` are 91%, 26% and 22%.
The corresponding values for `COc1ccc2nc3cc(Cl)ccc3c(Nc3ccc(O)c(CNC(C)C)c3)c2c1` are 100%, 100% and 5%.
For the compound `O=C(Nc1ccc(-c2ccccc2)cc1)Nc1cccc(OCCN2CCCC2)c1.O=C(O)C(F)(F)F`, the Inhibition in the assay on Plasmodium falciparum [1] amounted to 94%; with Plasmodium falciparum [2], 14%; in the assay on HepG2 it was 11%.
With `CCCCNS(=O)(=O)c1ccc(NC(=O)c2cc([N+](=O)[O-])ccc2Cl)cc1`, the Inhibition worked out at 92% with Plasmodium falciparum [1], 47% in the assay with Plasmodium falciparum [2] and 12% in the assay on HepG2.
Consider `Cc1cccc2nc(-c3ccc(-c4ccc(NC(=O)CN5CCN(C)CC5)cc4)s3)[nH]c12`, for which the results for the Inhibition in the assay on Plasmodium falciparum [1], in the assay with Plasmodium falciparum [2] and in the assay with HepG2 were 95%, 86% and 56%, respectively.
With `CC1(C)N=C(N)N=C(N)N1c1ccc([N+](=O)[O-])cc1.Cl`, the Inhibition in the assay on Plasmodium falciparum [1] came out at 93%; with Plasmodium falciparum [2], 1%; in the assay on HepG2, 3%.
The corresponding values for `O=C(CCn1c2ccccc2c2ccccc21)NN=Cc1ccco1` are 96%, 0% and 6%.
With `NC(=O)c1cccc(C(=O)Nc2cccc(-c3cccc(-c4nc5ccccc5[nH]4)c3)c2)c1`, the results for the Inhibition in the assay on Plasmodium falciparum [1], in the assay with Plasmodium falciparum [2] and in the assay on HepG2 were 100%, 78% and 32%, respectively.
For the compound `CCOc1ccc(Br)cc1/C=C/C(=O)Nc1ccc2c(c1)CN(C)CCC2.O=C(O)C(F)(F)F`, the results for the Inhibition in the assay with Plasmodium falciparum [1], in the assay on Plasmodium falciparum [2] and with HepG2 were 97%, 37% and 18%, respectively.
The corresponding values for `OCc1ccc(-c2cncc(Nc3ccc(F)c(Cl)c3)c2)cc1` are 92%, 99% and 2%.
